Screening data deposited in PubChem by National Center for Advancing Translational Sciences (NCATS).
A selection: hits, their analogues and other compounds. The true share with any hit is near 9%.
LMNA splice mod – changes lamin A minigene splicing in HeLa cells. Potency, µM (highest dose often 46.1 µM), without a hit: top-dose ratio change, negative = inhibition, most hits filed as inhibitors. 200,000 compounds, 0.01% hits. HeLa LMNA splicing GFP/RFP minigene ratio, 48 h; active = well fitted inhibition curve with a large enough effect in the signal ratio, with a control signal flat, not every such curve was filed as active; inconclusive = small, poorly fitted or top-dose-only effect, or effect the other way, or a change in a side signal; the % refers to the signal ratio
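S3 HeLa cells stably expressing lamin A-EGFP splicing minigene plus DsRed2, 600 cells/well, 48 h compound exposure at 37C. Laser-scanning cytometry; analysed as GFP (500-530 nm)/RFP (575-640 nm) total intensity ratio; 0.5% DMSO vehicle.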
KinaseGlo FLuc – counter-screen: inhibitors of Kinase-Glo firefly luciferase; Kinase-Glo luciferase, ATP luminescence, 8 min; Potency, µM (highest dose often 38.3 µM), for inactives: at the highest dose activity change, negative = inhibition, usual class: inhibitors; 200,000 compounds, 0.28% hits; AID 1379; active = well fitted curve in the direction sought with a large enough effect; inconclusive = small, poorly fitted or top-dose-only effect, or another doubt; inactive = no such curve, though single readings can be large; an effect the other way counts as inactive or inconclusive; note: nearly all actives have a fitted effect of over 60% in size
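Inhibition of Kinase-Glo luciferase light generation was assessed at 10 uM ATP in pH 7.2 imidazole buffer, with luminescence measured after eight minutes at ambient temperature.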
ALDH1A1 block – ALDH1A1 (human) enzyme inhibition | P00352 | Purified ALDH1A1, NADH fluorescence, propionaldehyde substrate | Potency, µM (highest dose often 75.3 µM), for the others: top-dose activity, negative = inhibition, actives largely listed as inhibitors | 220,000 compounds, 7.3% hits;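 note: plate controls were no enzyme wells and a reference inhibitor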
IMPase Li cell – cell-permeable IMPase inhibitors with lithium potentiation | 210,000 compounds, 0.35% hits | CHO-M1 cells, IP1 TR-FRET (IP-One), carbachol + lithium | Potency, µM (highest dose often 59.4 µM), for the others: top-dose activity, negative = IMPase inhibition, most hits filed as inhibitors; active = well fitted curve in the direction sought with a large enough effect; inconclusive = small, poorly fitted or top-dose-only effect, or another doubt; inactive = no such curve, though single readings can be large; an effect the other way counts as inactive or inconclusive;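 note: IP1 builds up when IMPase is blocked and the TR-FRET signal falls; plate controls were basal vehicle for no effect and high inhibitor control for full effect; nearly all actives have a fitted effect of over 50% in size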
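Lithium-sensitised IP1 accumulation assay; M1-expressing CHO cells treated 30 min at 37C with compound. Competitive antibody detection by time-resolved FRET followed a 10 min room-temperature lysis step.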
HPGD inh – blocks human HPGD enzyme activity. P15428. purified HPGD, NADH fluorescence kinetic, PGE2 substrate. Potency, µM, for inactives: at the highest dose activity change, negative = inhibition, actives largely listed as inhibitors. 150,000 compounds, 4.3% hits
Target sequence (P15428 whole entry, looked up): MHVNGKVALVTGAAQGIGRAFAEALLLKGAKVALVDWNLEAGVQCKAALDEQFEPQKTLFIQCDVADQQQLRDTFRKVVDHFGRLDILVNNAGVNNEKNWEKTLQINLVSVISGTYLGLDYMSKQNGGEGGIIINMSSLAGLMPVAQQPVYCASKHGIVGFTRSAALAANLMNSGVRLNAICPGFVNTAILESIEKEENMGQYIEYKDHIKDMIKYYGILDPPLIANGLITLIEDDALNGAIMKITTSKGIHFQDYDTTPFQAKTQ
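20 nM HPGD preincubated 15 min at room temperature with compound in 50 mM Tris-HCl pH 8, 0.01% Tween 20. Started with 1 mM NAD+ and 30 uM prostaglandin E2; NADH fluorescence (360/450 nm) read 5 times over 30-s intervals, last minus first.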
* marks the source's active call; other numbers are inactive results; ? = inconclusive; · = no result given; [ ] = remark or other dose. Unless noted, calls come from the whole dose curve; as a rule, active = well fitted inhibition curve with a large enough effect (not every such curve was filed as active); inconclusive = small, poorly fitted or top-dose-only effect, or another doubt; inactive = no such curve, though single readings can be large or run the other way. Unless noted, % is set by controls: 0 for no effect and ±100 for the full control effect; potency is the fitted concentration of half-maximal effect.

SMILES	LMNA splice mod	KinaseGlo FLuc	ALDH1A1 block	IMPase Li cell	HPGD inh
COc1cc(OC)c(-c2nn3c(C4CCCCC4)nnc3s2)cc1OC	-4%	1%	?	6%[38.3 µM]	?
O=C(Nc1ccc(S(=O)(=O)N2CCCc3ccccc32)cc1)C1CCCO1 (stereo not drawn)	-17%	-2%	-8%	16%	-20%
CCOC(=O)/C=C/CCCC=O	·	1%	6%	6%	-6%
O=C(C1=C[C@@H](C2CCCCC2)C[C@@H](OCCCCO)O1)N1CCN(Cc2ccccc2)CC1	·	·	16µM*	3%	·
Cc1ccc(NS(=O)(=O)c2cc([N+](=O)[O-])ccc2NNC(=S)Nc2cccc(Cl)c2)c(C)c1	?	-24%	0.28µM*	-8%	28µM*
CC(C)(C)c1ccc(-c2ncccc2O)cc1	-10%[46 µM]	-11%	?	7%	·
O=C(O)CNc1ccc(C(=O)O)cc1	·	-2%[7.66 µM]	6%[13.5 µM]	2%	-3%
COc1ccc(NC(=O)CCN2C(=O)c3ccc([N+](=O)[O-])cc3C2=O)c(OC)c1	12%	-3%	20µM*	-2%	-17%
CCNC(=O)CCS(=O)(=O)c1ccc2ccccc2c1	-7%	-3%	?	4%	32µM*
O=C(O)c1ccccc1-c1ccc(/C=c2\sc3nc4cc(Br)cnc4n3c2=O)o1	-1%	-3%	22µM*	-18%[38.3 µM]	32µM*
CN(C)c1nc(N2CCN(c3ccccc3)CC2)c(C#N)c(=O)o1	-11%	12%	?	14%	16µM*
CCCN1C(=O)/C(=C/c2ccc(C)o2)SC1=Nc1ccc(OC)cc1	?	-2%	3.5µM*	17%[38.3 µM]	25µM*
CCOc1cc(OCC)cc(C(=O)NC(=S)Nc2cccc(C(F)(F)F)c2)c1	6%	-2%	3.5µM*	11%[38.3 µM]	-27%
O=C(O)c1ccc(COc2ccccc2Cl)cc1	10%	2%	-12%	-22%[38.3 µM]	13µM*
CC(C)Cn1nnnc1S(=O)(=O)CCc1ccccc1	·	4%	-13%	10%	-4%
COCCn1c(SCC(=O)N2CCCc3ccccc32)nc2cccnc21	2%	0%	3.2µM*	33%[38.3 µM]	-10%
O=c1c2c(-c3cccs3)csc2[nH]c(=S)n1-c1ccccc1	-6%	-4%	22µM*	10µM*	28µM*
CCOC(=O)c1oc2cc(O)c(CC)cc2c(=O)c1-c1ccc2c(c1)OCCO2	?	0%	?	40%[38.3 µM]	-18%
CCS(=O)(=O)Nc1cccc(C2=NN(S(C)(=O)=O)C(c3ccccc3)C2)c1 (stereo not drawn)	2%[46 µM]	0%	?	2%	·
COc1ccccc1CCn1c(=O)cnc2cncnc21	?	·	1.4µM*	1%	·
Cc1nc(-n2nc(C)c(CCC(C)C)c2C)sc1C(=O)Nc1cccc(Cl)c1C	5%[46 µM]	·	·	·	·
Cc1ccc(NC(=O)Cn2cnc3c(oc4ccccc43)c2=O)cc1Cl	2%[46 µM]	·	·	·	·
CS(=O)(=O)Nc1cccc(-c2nccc(-n3ccnc3)n2)c1	10%	-1%	-5%	2%	18µM*
Cc1c(NC(=O)C2CCCCC2)cc(C(=O)N2CCOCC2)cc1[N+](=O)[O-]	?	0%	2%	-2%	·
CCN(CC)C(=O)c1ccccc1NC(=O)CN1C(=O)c2ccccc2C1=O	?	1%	-1%	-1%	·
SMILES	LMNA splice mod	KinaseGlo FLuc	ALDH1A1 block	IMPase Li cell	HPGD inh
C=CCC(O)(CCN1CCCCC1)c1ccccc1 (stereo not drawn)	11%	2%	-4%	26%[38.3 µM]	-17%
COC(=O)C(C)Sc1nnc2cc(C)c3cc(C)cc(C)c3n12 (stereo not drawn)	5%[46 µM]	·	·	·	·
O=C(COc1ccccc1[N+](=O)[O-])N(Cc1ccco1)c1ccccn1	-1%[46 µM]	·	·	·	·
O=[N+]([O-])c1ccc(S(=O)(=O)N2CCSC2c2ccco2)cc1 (stereo not drawn)	?	·	4µM*	·	·
COCCn1c(=O)c(-c2ccccc2)nc2cnc(OC)nc21	-2%	·	?	-11%	·
CC(=O)c1c(C)[nH]c(C(=O)CSc2nnc(N)s2)c1C	?	-5%	-4%	5%	·
NC(=S)N/N=C/c1coc2ccc(Cl)cc2c1=O	14%[46 µM]	-5%	?	12%	·
